The whole screen tested about 360,000 compounds, of which about 7,500 (2.1%) were called active. Not shown: some 20% with an inconclusive outcome. This excerpt belongs to a sample that is enriched for actives. Unmarked numbers belong to inactive results. Calls come from the whole dose curve; as a rule, active = well fitted inhibition curve with a large enough effect; inconclusive = small, poorly fitted or top-dose-only effect, or effect the other way; inactive = flat fitted curve, though single readings scatter.
Assay: Nrf2 qHTS screen for inhibitors; note: nearly all actives have a fitted effect of over 60% in size
Details: A549 ARE-Fluc reporter, luciferase luminescence, 18-24 h; series mostly up to 46 µM; activity change, negative = inhibition: at the top concentration
From the text: NIH Molecular Libraries Probe Production Network [MLPCN]
NIH Chemical Genomics Center [NCGC]
Assay Provider: Shyam Biswal, Johns Hopkins University
Nrf2 is a transcription factor that maintains cellular redox homoestasis and protects cells from xenobiotics. Nrf2 binds to the antioxidant response element (ARE) to induce gene expression of a broad spectrum of genes that encode for antioxidants. […] Finding a small molecule that act as an inhibitor of Nrf2 function would represent a novel therapeutic target that could lead to improvement in survival of patients undergoing chemo- and/or radio- therapy.
This is the Nrf2 activity measured in the luminescent read.
1. Shibata, T., et al., Genetic Alteration of Keap1 Confers Constitutive Nrf2 Activation and Resistance to Chemotherapy in Gallbladder Cancer. Gastroenterology, 2008.
2. Sjoblom, T., et al., The consensus coding sequences of human breast and colorectal cancers. Science, 2006. 314(5797): p. 268-74.
NCGC Assay Protocol Summary:
A concentration-response assay was performed with A549 ARE_Fluc cells which are suspended in 5% FBS OPTI-MEM. Five uL were dispensed into 1536-well white TC-treated plate using the Kalypsys dispenser to achieve a density of 5000 cells/well in all columns except column 1. The plate is incubated at 37deg C at 5% CO2 for 2 hours before 23 nL of compounds are added with the Kalypsys pin tool equipped with a 1,536-pin array containing 10-nL slotted pins (FP1S10, 0.457-mm diameter, 50.8 mm long; V&P Scientific). The control compounds Budesonide and Staurosporine are both added at a concentration of 2mM and Budesonide is also added as a 1:10 titration, starting at 200uM, to achieve dose-response. After an 18-24 hour incubation at 37deg C at 5% CO2, 5ul of medium is added to column 1. Afterwards 1ul of 5x of CellTiter-Fluor (Promega) is added to every well. The plate is then incubated at 37deg C at 5% CO2 for 30 minutes before they are read on the ViewLux (Perkin Elmer) for a fluorescent read Ex=405(10)/Em=525(10) for a 3 second exposure, 2x binning, and high gain. Then 3 uL of 3x BugLite is dispensed into all wells and the plate is incubated at ambient room temperature for 15 minutes. Afterwards another ViewLux read is performed using the clear filter to get a luminescent read with the settings of 40 second exposure, 2x binning, and high gain. Cytotoxicity is assessed through the first fluorescent read and then biochemical activity against Nrf2 is measured in the luminescent read.
% is set by controls: 0 for no effect and ±100 for the full control effect; potency is the fitted concentration of half-maximal effect.

Row | Structure (SMILES) | Potency | activity change, negative = inhibition [%]
1 | Cc1nn(-c2ccccc2)c(C)c1NC(=O)COC(=O)Cc1ccccc1 |  | -2.94
2 | CC12CCC3C(CCC4CC(=O)CCC43C)C1CC(=NO)C2=O (stereo unspecified) |  | -13.9
3 | O=C(O)c1cc[c]([Sb](=[O])([OH])[OH])cc1[N+](=O)[O-] |  | 13.5
4 | CCCCC(=O)N/N=C/c1c(O)n(CCC2=CCCCC2)c(=O)[nH]c1=O | 18.4 µM (active) | 
5 | Cc1ccc(N(C)C(=O)Oc2cccc3ccc(C)nc23)cc1 |  | -14.6
6 | C[C@]12CCCCC1=CC(=O)C1C2CC[C@@]2(C)C1C[C@@H](F)[C@@H]2O (stereo partly specified) |  | -20
7 | CCC(C)(O)C(=O)OC1C(=O)OC2CC3C(C)=CC(=O)C(O)C3(C)C3C4(O)OCC23C1C(C)C4O (stereo unspecified) | 0.58 µM (active) | 
8 | COC(=O)C1=C(c2ccc(F)cc2F)C[C@@H]2CC[C@H]1N2C(=O)NC1CC1 |  | 0.179
9 | Cn1cc(/C=C/c2nc3ccccc3c(=O)n2-c2ccccc2)c2ccccc21 |  | -22.8
10 | O=C1C2(Cl)C3(Cl)C4(Cl)C(Cl)(Cl)C5(Cl)C3(Cl)C1(Cl)C5(Cl)C24Cl (stereo unspecified) |  | -14
11 | C[C@]12CCC3C(CC[C@H]4[C@H](O)[C@H](O)CC[C@]34C)C1CCC2=O (stereo partly specified) |  | -6.32
12 | c1ccc(CCN2CCC3(CC2)OCCO3)cc1 |  | 1.07
13 | Cc1ccc(Cl)cc1N1CCN(C(=O)C2CCC(CNS(=O)(=O)c3cccs3)CC2)CC1 (stereo unspecified) | 10.3 µM (active) | 
14 | COC(=O)C1=C(c2ccc3ccccc3c2)C[C@@H]2CC[C@H]1N2C(=O)NCCO |  | -2.19
15 | CCc1ccc(OCC(=O)N2CCN(CC(=O)Nc3ccccc3Cl)CC2)cc1 |  | 5.6
16 | CCn1cc2nc(SCc3ccccc3Cl)n(CCc3ccccc3)c(=O)c2n1 | 18.4 µM (active) | 
17 | COC1C(O)C(C)OC(OC2CCC3(C=O)C(CCC4C3CCC3(C)C(C5=CC(=O)OC5)CCC43O)C2)C1O (stereo unspecified) | 0.0231 µM (active) | 
18 | CC12CCC(O)CC1CCC1C2CCC2(C)C(C(=O)CC(O)C(F)(F)F)CCC12 (stereo unspecified) |  | -6.35
19 | CN1CCc2cc3c(cc2[C@H]1[C@@H]1OC(=O)c2c1ccc1c2OCO1)OCO3 |  | 6.77
20 | C[C@]12CC[C@H](O)C[C@H]1CC[C@@H]1C2CC[C@]2(C)[C@@H](C3=CC(=O)OC3)[C@@H](O)C[C@]12O (stereo partly specified) | 1.84 µM (active) | 
21 | CC=C(C)C(=O)OC1CCN2CC=C(COC(=O)C(O)(C(C)OC)C(C)(C)O)C12 (stereo unspecified) |  | -9.73
22 | Oc1ccc2c3c1OC1[C@H](O)CC[C@@]4(O)[C@@H](C2)N(CC2CC2)CC[C@]314 (stereo partly specified) | inactive | 
23 | C[C@]12CC[C@H](O)CC1=C([N+](=O)[O-])CC1C2CC[C@@]2(C)C1CC[C@@H]2O (stereo partly specified) |  | 0.87
24 | CCC1(CC(C)c2ccccc2)C(=O)NC(=O)NC1=O (stereo unspecified) |  | -20.9
25 | CC(CC(C#N)(c1ccccc1)c1ccccc1)N1CCCCC1 (stereo unspecified) |  | 3.56
26 | COC(=O)C1=C(c2ccccc2)C[C@@H]2CC[C@H]1N2C(=O)NCc1ccco1 |  | 6.49
